PubChem BioAssay (NCI)
This is part of a sample that, as a whole, favours compounds with a hit. Of some 83,000 tested, about 20% had one in any assay.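 Single-concentration screen, 48 h exposure, 96-well plates. Endpoint: percent growth. Below 10 = active.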 Unmarked numbers belong to inactive results. Calls of active or inactive are those of the source.

Columns and labels:
Assay in all cases: NCI-60 one-dose screen, 48 h (100 = growth as untreated, 0 = no growth, -100 = all killed)
Conditions in all cases: 10 µM
786-0 renal = tested on: 786-0 renal
MALME-3M melanoma = tested on: MALME-3M melanoma
MDA-MB-231 breast = tested on: MDA-MB-231 breast
SF-268 CNS = tested on: SF-268 CNS
SF-295 CNS = tested on: SF-295 CNS
UACC-257 melanoma = tested on: UACC-257 melanoma
UACC-62 melanoma = tested on: UACC-62 melanoma
SK-MEL-28 melanoma = tested on: SK-MEL-28 melanoma
SK-MEL-2 melanoma = tested on: SK-MEL-2 melanoma
SN12C renal = tested on: SN12C renal
TK-10 renal = tested on: TK-10 renal
ACHN renal = tested on: ACHN renal
CAKI-1 renal = tested on: CAKI-1 renal
A498 renal = tested on: A498 renal
OVCAR-8 ovarian = tested on: OVCAR-8 ovarian
OVCAR-5 ovarian = tested on: OVCAR-5 ovarian
IGROV1 ovarian = tested on: IGROV1 ovarian
OVCAR-3 ovarian = tested on: OVCAR-3 ovarian
HS 578T breast = tested on: HS 578T breast
NCI/ADR-RES ovarian = tested on: NCI/ADR-RES ovarian

Compound | growth (786-0 renal) | growth (MALME-3M melanoma) | growth (MDA-MB-231 breast) | growth (SF-268 CNS) | growth (SF-295 CNS) | growth (UACC-257 melanoma) | growth (UACC-62 melanoma) | growth (SK-MEL-28 melanoma) | growth (SK-MEL-2 melanoma) | growth (SN12C renal) | growth (TK-10 renal) | growth (ACHN renal) | growth (CAKI-1 renal) | growth (A498 renal) | growth (OVCAR-8 ovarian) | growth (OVCAR-5 ovarian) | growth (IGROV1 ovarian) | growth (OVCAR-3 ovarian) | growth (HS 578T breast) | growth (NCI/ADR-RES ovarian)
CCOc1ccc(/C=N/NC(=O)Cn2nc(Cc3ccc(OC)cc3)c3onc(C)c3c2=O)cc1 | -40.3% (active) | -14.5% (active) | 20.7% | 19% | 20.4% | 62.1% | 29.2% | 11.5% | 55.9% | -6.22% (active) | 50.2% | 13.1% | 5.68% (active) | 48.2% | 16.9% | 44.9% | 25.7% | 13.7% | 1.74% (active) | 13.2%
Fc1ccc(/C=C/c2nc3ccccc3n3c(-c4ccc(Cl)cc4)nnc23)cc1 | 73.4% | 7.93% (active) | 70% | 78% | 128% | 96.7% | 70.2% | 89.1% | 102% | 78.1% | 112% | 47.5% | 62.3% | 111% | 72.6% | 96.3% | 72.2% | 76.9% | 80.5% | 70.4%
C#CCOc1cc(N(CC)CC)ccc1C(C(=O)NC(C)(C)C)N(C(=O)C1CCc2cc(F)ccc2O1)c1ccc(F)cc1F (stereo not given) | 53.9% | 62.1% | 55.4% | 50.6% | 33.2% | 29.6% | 29.1% | 62.8% | -30.4% (active) | 47.1% | 61.3% | 24.7% | 29.8% | 68.9% | 43.9% | 64% | 60.3% | 33.4% | 70.6% | 53.1%
C#C[C@]1(O)CC[C@H]2[C@@H]3CC=C4c5sc(Nc6ccc(C(F)(F)F)cn6)nc5CC[C@]4(C)[C@H]3CC[C@@]21C | -72.4% (active) | -13.1% (active) | -34.2% (active) | 23.2% | -68.8% (active) | -3.66% (active) | -45.9% (active) | -16.5% (active) | -26.8% (active) | 7.3% (active) | 12.9% | 0.62% (active) | 0.3% (active) | -15.8% (active) | -8.07% (active) | 9.25% (active) | 8.57% (active) | -35.8% (active) | -6.11% (active) | -19.9% (active)
COc1ccc(Cc2nn(CC(=O)N/N=C/c3ccc([N+](=O)[O-])cc3)c(=O)c3c(C)noc23)cc1 | 26.3% | 53% | 61.2% | 77.7% | 92.7% | 92.8% | 73.9% | 80.3% | 99.1% | 39% | 101% | 47.7% | 53.2% | 111% | 56.6% | 90.2% | 82.9% | 45.1% | 48.8% | 73.9%
COc1cc2oc(-c3cccc(C(=O)Nc4ccc(Cl)cc4)c3)cc(=O)c2c(OCCNC(=O)[C@@H](N)CO)c1OC | 48.4% | -56.9% (active) | 3.78% (active) | 69.9% | 99.4% | -67.8% (active) | 38.8% | -74.9% (active) | 78.5% | 43.9% | 138% | 99.4% | 45.9% | 177% | 26.3% | 60.9% | 57.9% | 89.5% | 53.8% | 102%
COc1ccc(OC)c(-n2cc(C#N)c(N)c2C(=O)c2ccc(Cl)cc2Cl)c1 | 63.4% | 50.3% | 64.2% | 56.2% | 28.4% | 63.6% | 30.5% | 59% | -27.5% (active) | 48.9% | 78.8% | 53.3% | 36.9% | 28.3% | 68.8% | 74.4% | 53.3% | 23.5% | 38.6% | 30.4%
COc1ccc(C2c3sc4ccc(C)cc4c3Oc3nc(N)nc(N)c32)cc1 (stereo not given) | 102% | 85.3% | 89.3% | 88.6% | 102% | 94.9% | 63.4% | 93.2% | 96% | 91.4% | 125% | 94.4% | 63.3% | 113% | 87% | 96.2% | 79.1% | 96.8% | 78.8% | 85.1%
CCn1c(SCC(=O)Nc2ccc(-c3nc4ccccc4[nH]3)cc2)nc2ccccc2c1=O | -89.1% (active) | -83.6% (active) | -71.1% (active) | -29.4% (active) | -66.8% (active) | -84.6% (active) | -81.7% (active) | -76.7% (active) | -79.4% (active) | -77.7% (active) | -95.4% (active) | -86.4% (active) | -99.2% (active) | -75% (active) | -85.5% (active) | -44.4% (active) | -52.5% (active) | -66.1% (active) | -37.8% (active) | -42.6% (active)
COC(=O)CNC(=O)COc1c(OC)c(OC)cc2oc(-c3cccc(C(=O)Nc4ccc(Cl)cc4)c3)cc(=O)c12 | -24.3% (active) | -26.1% (active) | -1.24% (active) | 21.9% | 21.4% | 58.7% | 12.7% | 20.5% | 12.7% | 41% | 130% | 47.2% | 55.8% | 119% | -69% (active) | 90.7% | 58.4% | 55.6% | -3.95% (active) | 47.5%
Cc1ccc(S(=O)(=O)N2CCN(S(=O)(=O)c3oc(-c4ccccc4)nc3C#N)CC2)cc1 | 86.6% | 92.7% | 100% | 79.1% | 132% | 73.3% | 45.3% | 78.2% | 75% | 76.8% | 77% | 69.4% | 69.8% | 88.4% | 84.7% | 91.1% | 80.5% | 92.5% | 95.2% | 83%
O=C(Nc1ccc(OCc2ccc(Cl)cc2)cc1)Nc1ccc(Cl)c(C(F)(F)F)c1 | 17.2% | -16.6% (active) | 13.4% | 43.3% | -12.8% (active) | -6.05% (active) | 16.8% | 35.6% | -30% (active) | 18.2% | 18.5% | 11.2% | 1.19% (active) | -12.4% (active) | 13.5% | 53.3% | 47.6% | 29.3% | 22.1% | 1.08% (active)
C#C[C@]1(O)CC[C@H]2[C@@H]3CC=C4c5sc(Nc6cc(C)cc(C)n6)nc5CC[C@]4(C)[C@H]3CC[C@@]21C | -52.2% (active) | -39.8% (active) | -44.9% (active) | 7.69% (active) | -75.3% (active) | -49.4% (active) | -53.1% (active) | -56.8% (active) | -28.4% (active) | -3.77% (active) | 4.66% (active) | 7.43% (active) | -27.6% (active) | -73.5% (active) | 4.44% (active) | -21.9% (active) | 26.2% | -3.49% (active) | -20.5% (active) | 0.407% (active)
Cc1cc(N=C2NC(=O)/C(=C/c3cc(C(C)(C)C)c(O)c(C(C)(C)C)c3)S2)n[nH]1 | 12% | 19.2% | 22.8% | 32.7% | -0.721% (active) | 4.76% (active) | 8.86% (active) | 22.9% | -27.6% (active) | 16.6% | -11.6% (active) | 14% | 12.4% | -8.54% (active) | 8.93% (active) | 36.6% | 14.4% | 9.43% (active) | -3.19% (active) | 5.91% (active)
Cn1cc(/C=C(/SS/C(=C/c2cn(C)c3cccc(C(=O)O)c23)C(=O)O)C(=O)O)c2c(C(=O)O)cccc21 | 104% | 97.9% | 102% | 101% | 105% | 104% | 92.3% | 98.3% | 106% | 99% | 93% | 110% | 87.9% | 109% | 103% | 105% | 113% | 109% | 108% | 93.4%
